# An excerpt weighted towards active compounds, which were near 11% of everything screened.
# HPGD inh: HPGD (human) dehydrogenase inhibition | 150,000 tested, 4.3% active | P15428 | AID 894 | purified HPGD, NADH fluorescence kinetic, PGE2 substrate | Potency, µM, without a hit: at the highest dose activity change, negative = inhibition, actives largely listed as inhibitors; note: potency is the fitted concentration of half-maximal effect
# Target sequence (P15428 whole entry, looked up): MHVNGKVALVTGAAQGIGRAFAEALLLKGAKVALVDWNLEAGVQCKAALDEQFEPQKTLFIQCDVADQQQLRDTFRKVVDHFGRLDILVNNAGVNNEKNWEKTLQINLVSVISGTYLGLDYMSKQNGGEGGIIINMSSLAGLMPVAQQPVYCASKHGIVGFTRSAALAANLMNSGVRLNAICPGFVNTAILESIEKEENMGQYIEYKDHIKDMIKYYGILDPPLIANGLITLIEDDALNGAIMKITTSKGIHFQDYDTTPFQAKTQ
#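 20 nM HPGD preincubated 15 min at room temperature with compound in 50 mM Tris-HCl pH 8, 0.01% Tween 20. Started with 1 mM NAD+ and 30 uM prostaglandin E2; NADH fluorescence (360/450 nm) read 5 times over 30-s intervals, last minus first.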
# ALDH1A1 block: inhibitors of human aldehyde dehydrogenase 1A1 | P00352 | Purified ALDH1A1, NADH fluorescence, propionaldehyde substrate | Potency, µM (doses to about 75.3 µM), for the others: at the highest dose activity, negative = inhibition, hits mostly inhibitors | 220,000 tested, 7.3% active;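 note: potency is the fitted concentration of half-maximal effect; plate controls were no enzyme wells and a reference inhibitor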
# PNC assembly inh: perinucleolar compartment assembly inhibition | PC3M PTB-GFP, PNC prevalence imaging, 16 h; stronger effect = lower value | activity change (PNC), negative = inhibition, % at 10 µM | AID 2417 | 140,000 tested, 3.1% active;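 active = readout at or below -70, meaning at least 70% loss of cells showing the perinucleolar compartment, a nuclear body marking cancer cells; inconclusive = readout between -30 and a set limit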;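 note: plate controls were DMSO wells for no effect and camptothecin positive control wells for full effect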
#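 Read-out is percentage of cells bearing a perinucleolar compartment, from automated 20x imaging of fixed, Hoechst-stained PC3M PTB-GFP cells. Cells were seeded 4 h, then exposed 16 h to compound (23 nl of library stock) in duplicate plates.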
# Numbers without * were called inactive; ? = inconclusive; · = no result given; [ ] = remark or other dose. Unless noted, calls come from the whole dose curve; as a rule, active = well fitted inhibition curve with a large enough effect (not every such curve was filed as active); inconclusive = small, poorly fitted or top-dose-only effect, or another doubt; inactive = no such curve, though single readings can be large or run the other way. Unless noted, % is set by controls: 0 for no effect and ±100 for the full control effect.
SMILES,HPGD inh,ALDH1A1 block,PNC assembly inh
C/C=C/Cn1c(SCCCc2ccccc2)nc2c1c(=O)[nH]c(=O)n2C,-14%,?,-119*
COc1cc(OC)cc(C(=O)NC(=S)Nc2ccc3c4c(cccc24)CC3)c1,-13%,7.9µM*,33
COc1cccc(NC(=O)C(C#N)Cc2ccncc2)c1 (centres undefined),-1%,4%,29
CC1(C)CC2CC(C)(CN2C(=O)COc2cccc3ccccc23)C1 (centres undefined),32µM*,4%,3
CC12CS(=O)(=O)CC1SC(=S)N2Cc1ccccc1 (centres undefined),·,-1%,·
COCCN1C(=O)CC(NNC(=O)c2ccc(S(=O)(=O)N3CCCC3)cc2)C1=O (centres undefined),·,-12%,·
c1ccc(-c2cn3c(n2)-c2ccccc2C3)cc1,?,?,43
O=C(COC(=O)c1cccc(S(=O)(=O)NCc2ccccc2)c1)NCC1CCCO1 (centres undefined),·,5%,·
O=[N+]([O-])c1ccc(N/N=C/c2cccc(O)c2O)c(S(=O)(=O)N2CCOCC2)c1,·,-9%,·
COC(=O)C1CC(=O)N(c2ccc(C)cc2)C1 (centres undefined),·,5%,·
CC(C)Cn1c2c(c(O)c(C(=O)Nc3ncccc3O)c1=O)CCCC2,-8%,7.9µM*,-91*
CC(NC(=O)CCl)c1ccc(Cl)c(Cl)c1 (centres undefined),1%,10µM*,-24
S=C(Nc1ccccc1)Nc1ccc(Cl)cc1Cl,-27%,7.9µM*,?
CC(C)NS(=O)(=O)c1ccc(NC(=O)NC2CCCCC2)cc1,-9%,10%,40
COC(=O)C1=C(C)N(Cc2ccccc2)C2=C(C(C)=O)C[C@@](O)(C(=O)OC)C(=O)N2C1c1ccccc1 (some centres undefined),·,-6%[13.5 µM],·
Cc1ccc(-c2nc3ccccc3c(=O)n2Cc2ccccc2)cc1,-3%,16µM*,?
O=C(CSc1nc2ccc(Nc3nc(N4CCOCC4)nc(N4CCOCC4)n3)cc2s1)N1CCOCC1,22µM*,4%,-2
O=C(CS(=O)(=O)c1ccccc1)NC1CCCCC1,·,4%,·
COc1ccc(NC(=S)Nc2ccc(OC(F)F)cc2)cn1,·,1%,·
CN(C)/C=N/c1c(C#N)nnn1Cc1ccccc1,20µM*,?,?
CC(C)(C)NCCOCCOc1ccccc1-c1ccccc1,3%,25µM*,-106*
COC(=O)CSc1nc(C)cc(C)c1C#N,·,0%,·
Cc1cc(O)c(Oc2cc(C)cc(O)c2O)c(O)c1,·,8.9µM*,·
c1ccc2c(NCCN3CCOCC3)nc(-c3ccc4c(c3)OCO4)nc2c1,·,1%,·
Cn1nc(C(=O)OCC(=O)Nc2ccc3ccccc3c2)c2ccccc2c1=O,·,-8%,·
SMILES,HPGD inh,ALDH1A1 block,PNC assembly inh
CN(C)CCNC(=O)c1ccc(COc2ccc(Cl)cc2Cl)cc1,?,4%,78
CCOC(=O)C1=NN(c2ccccc2)C(=O)/C1=C\c1ccc(N(C)C)cc1,13µM*,1.6µM*,-3
O=C(Nc1ccccc1Cl)c1ccc(-n2cccn2)c([N+](=O)[O-])c1,·,8.9µM*,·
c1ccc(NCc2nnc3n2CCCCC3)cc1,-11%,9%,43
CCO[C@H]1OC(C(=O)N2CCN(Cc3ccc4c(c3)OCO4)CC2)=C[C@@H](C2CC2)[C@@H]1CCCO,·,0%,·
CCCCC(=O)NC(=S)Nc1ccc(NC(=O)C(C)C)c(OC)c1,·,-5%,·
C=CC(C)(C)c1[nH]c2ccccc2c1C1=C(O)C(=O)C(c2c[nH]c3c(CC=C(C)C)cccc23)=C(O)C1=O,25µM*,?,·
COc1cc(OC)cc(C(=O)N2CCN(Cc3ccccc3C(F)(F)F)CC2)c1,·,14µM*,?
O=C(O)CSCC(=O)Nc1ccc(Cl)cc1C(F)(F)F,·,5%,·
Cn1c(Cc2ccccc2)nnc1SCC(=O)c1ccc(Br)s1,28µM*,14µM*,-30
O=C(Nc1ccc2c(c1)OCCO2)c1cccs1,20µM*,?,?
O=c1c(-c2ccccc2)coc2cc(O)cc(O)c12,6.3µM*,11µM*,·
Cc1ccc(C)c(CSc2nc3[nH]ncc3c(=O)[nH]2)c1,·,12%,·
c1ccc(CSc2ncccn2)cc1,-21%,-7%,-11
COC(=O)c1ccc(Oc2c(C)oc3cc(OCc4cnn(-c5ccccc5)c4)ccc3c2=O)cc1,-20%,-11%,30
Brc1ccccc1-c1nnc(-c2cccnc2)o1,-11%,-4%,-81*
O=C(Cn1c(=O)n(Cc2ccco2)c(=O)c2c3c(sc21)CCCC3)Nc1ccccc1,-11%,?,9
CN(C(=O)CSc1nnc2ccccn12)C1CCS(=O)(=O)C1 (centres undefined),-16%,-15%,?
O=C(CCn1nc(-c2ccccc2)c2ccccc2c1=O)NN1CCOCC1,·,-7%,·
CCc1ccc(S(=O)(=O)Nc2ccc(-c3nc4cccnc4s3)cc2)s1,?,?,28
O=C(Nc1nnc(-c2ccco2)o1)C1CC1,·,2%,·
CCCNC(=O)COC(=O)/C(C#N)=C/c1cc(C)n(CCC)c1C,·,-17%,·
COc1cc(CN2CCNC(=O)C2CC(=O)N2CCCO2)cc(OC)c1 (centres undefined),·,8%,·
COCCNC(=O)c1ccc(CN2CCc3ccccc3C2)cc1,14µM*,8%,45
CC1CC(C)CN(C(=S)Nc2ccc3nc4n(c(=O)c3c2)CCCCC4)C1 (centres undefined),?,-4%,-15
SMILES,HPGD inh,ALDH1A1 block,PNC assembly inh
O=C(Nc1ccc(N2CCOCC2)cc1)c1cccc(S(=O)(=O)N2CCC(Cc3ccccc3)CC2)c1,-20%,3%,-23
O=C(N/N=C/c1ccc(-c2ccccc2[N+](=O)[O-])o1)c1cncc(Br)c1,-16%,-6%,4
NS(=O)(=O)c1ccc(CCNC(=O)c2ccc3c(c2)OCCO3)cc1,·,13%,·
COc1ccc(NC(=S)NC(C)C(c2ccccc2)N2CCOCC2)cc1 (centres undefined),·,-8%,·
O=C(CSc1nnnn1-c1ccc(O)cc1)Nc1cccc(S(=O)(=O)N2CCCC2)c1,-6%,-1%,-21
COC(=O)c1sccc1NC(=S)N1CCN(c2cccc(C)c2C)CC1,-7%,?,-9
CCCNC(=S)Nc1cccc(C(F)(F)F)c1,-9%,8%,-25
O=C(CN1CCN(c2ccc(F)cc2)CC1)c1cccs1,·,7.1µM*,·
N#CCCN(C(=O)COc1ccc(F)cc1Br)c1ccccc1F,·,18µM*,·
CCc1c(C)sc(NC(=O)c2ccco2)c1C(=O)N1CCOCC1,?,22µM*,9
COc1ccc(S(=O)(=O)N(Cc2cccs2)C2CCCC2)cc1,-12%,8.9µM*,-10
CCOC(=O)N1CCC(N2C(=O)c3ccccc3C2Nc2ccccc2C)CC1 (centres undefined),-3%,?,?

# Compound activity deposited in PubChem by National Center for Advancing Translational Sciences (NCATS).
